Shown is part of a subset that was picked to be rich in hits.
CRE-bla Fsk: alters forskolin-stimulated CRE reporter signaling in CHO cells; CHO CRE-bla reporter (cAMP response element driving beta-lactamase), forskolin EC10, beta-lactamase ratio; Potency, µM (doses to about 38.2 µM), hits mostly activators; 2.5% of 71,000 active; AID 662; active means well fitted activation curve with a large enough effect in the signal ratio, with a control signal flat, not every such curve was filed as active; inconclusive means small, poorly fitted or top-dose-only effect, or effect the other way, or a change in a side signal; the % refers to the signal ratio
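qHTS titration format; CRE-bla CHO reporter; stimulus EC10 NKH 477, a water-soluble forskolin. Read: CCF4 460/530 nm ratio. Potency expressed as AC50 for activators or inhibitors.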
GFP derepression: epigenetic modulators derepressing GFP locus in mouse cells. mouse C127i GFP locus derepression, cytometry, 30 h. Potency, µM (top dose mostly 46.1 µM). AID 597. 0.09% of 68,000 active
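Derepression screen: silenced CMV-GFP reporter in murine C127i cells, 30 h compound incubation at 37 C, washed cells imaged by laser-scanning cytometer to enumerate GFP-expressing objects of 20 to 120 um.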
IkB sig inh: suppresses IkB signaling in ABC-DLBCL reporter cells; ABC-DLBCL IkBa-CBG/CBR dual luciferase ratio, 4 h; response scale: scaled: untreated 0%, proteasome inhibitor 100%; Potency, µM (top dose mostly 57.1 µM); 0.04% of 110,000 active; AID 445; active means well fitted curve in the direction sought with a large enough effect in the signal ratio, not every such curve was filed as active; inconclusive means small, poorly fitted or top-dose-only effect, or a change in a side signal; the % refers to the signal ratio;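 further: the direction sought is a rising ratio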
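Luminescence ratio of IκBα-fused green versus native red beetle luciferase in OCI-Ly3 cells, 4 h post-doxycycline with compound; red signal alone, scaled from basal (0%) to zero light (-100%), flagged nonspecific or cytotoxic effects.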
HBB splice mod: modulators of hemoglobin beta chain splicing. HBB splicing reporter cell assay, activation; EGFP reporter with mutant IVS2-654 intron; response scale: normalised to 500 nM splice-correcting PNA. Potency, µM (top dose mostly 46.1 µM), usual class: activators. 0.06% of 65,000 active
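Compounds were applied for 2 days to HeLa EGFP-654 cells, 500/well in Optimem with 2% FCS. The reporter's EGFP is disrupted by mis-splicing of beta-globin intron IVS2-654. Readout: summed well GFP fluorescence from 488 nm laser scanning; reference was 500 nM antisense […] 654 PNA.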
ERK AVP inh: vasopressin-driven ERK pathway inhibition; HEK293-V1b, vasopressin-stimulated pERK AlphaScreen; Potency, µM (titrated, usually from 57.5 µM), usual class: inhibitors; 0.99% of 72,000 active; AID 995; further: nearly all actives have a fitted effect of over 55% in size
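V1b-HEK293 cells; cpd 30 min 37C; 25 nM vasopressin 5 min; lyse 10 min; AlphaScreen beads 5 hr RT. Normalized to DMSO basal and 25 nM vasopressin; AC50 by Hill fit.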
A number is an active result; i = inactive; ? = inconclusive; nt = not tested or not shown; [ ] = dose if it differs, or a comment. Unless noted, the call rests on the fitted dose curve; in most records, active means well fitted curve in the direction sought with a large enough effect; inconclusive means small, poorly fitted or top-dose-only effect, or another doubt; inactive means no such curve, though single readings can be large; an effect the other way counts as inactive or inconclusive.

SMILES	CRE-bla Fsk	GFP derepression	IkB sig inh	HBB splice mod	ERK AVP inh
CCc1c(C#N)c(N)nc(SCC(=O)OCc2ccccc2)c1C#N	?	i	i	i[0.0738 µM]	32µM
CN(C)C=Nc1ncc2c([nH]c3ccccc32)c1C#N	i	i	i	i[0.369 µM]	25µM
CCOC(=O)N1CCC(=C2c3ccc(Cl)cc3CCc3cccnc32)CC1	?	i	?	i	20µM
CCN(CCCn1c(=S)[nH]c2ncccc2c1=O)c1ccccc1	?	i	i	i	i
O=C1c2ccccc2-c2onc3ccc(NCCCn4ccnc4)c1c23	?	i	i	i	16µM
Cn1c(=O)c2c(nc(NCc3ccccc3)n2Cc2ccccc2)n(C)c1=O	nt	nt	i	nt	nt
Cc1nc2sccn2c1-c1nc(-c2cc3ccccc3o2)cs1	?	i	?	i	i
COc1cc(-c2nc(S(=O)(=O)c3ccc(C)cc3)c(N3CCOCC3)o2)cc(OC)c1OC	1µM	i	i	i	i
COc1cc(C(=O)NCCc2nc3ccccc3n2C)cc(OC)c1OC	6.3µM	i	i	i	i
N#CCCn1c(=O)c(-c2ccc(Cl)cc2)nc2cnc(N3CCOCC3)nc21	5µM	i[9.22 µM]	i[11.4 µM]	i	i
CCN(C)c1ccc(/C=N\n2nnnc2N)cc1	7.9µM	i	i	i	i
Cc1ccc(C)c(Cn2cnc3c(cnn3C(C)(C)C)c2=O)c1	?	i	i	i	i
Cc1cccc(N2CCN(C(=O)Cc3c(C(=O)O)c(C)cn3C)CC2)c1C	nt	nt	i	nt	nt
CCOc1ccccc1CNC(=O)Cn1nc(N2CCN(c3ccccc3)CC2)ccc1=O	nt	nt	i	nt	nt
CCOC(=O)c1sc(NC(=O)c2ccc(CC)s2)nc1C	i	i	i	i	i
O=c1c(-c2cc(F)cc(F)c2)nc2cnc(N3CCNCC3)nc2n1C1CC1	?	i[9.22 µM]	i[11.4 µM]	i	i
O=C(Nc1ccc(OCc2cc(=O)n3c4c(sc3n2)CCCC4)cc1)c1cccc(F)c1	nt	nt	i	nt	nt
Cc1cc(-c2ccco2)c(C#N)c2nc3ccccc3n12	7.9µM	?	i	i	i
CCOc1ccc(OCC)c(NC(=O)C(NS(=O)(=O)c2ccc(Br)s2)c2ccccc2)c1 (configuration not stated)	nt	nt	i	nt	nt
COc1ccc2c(c1)c1c(c(=O)n(Cc3ccccc3)c(=O)n1Cc1ccccc1Cl)n2C	nt	nt	i	nt	nt
Cc1nc(SCC(=O)NCc2ccco2)c2oc3ccccc3c2n1	?	i	i	i	i
COc1ccc(-c2nc(C#N)c(NCCc3ccccc3)o2)cc1OC	?	i	?	i[0.369 µM]	15.8µM
Cn1c(CCCOc2ccc(Cl)cc2Cl)nnc1SCC(=O)Nc1nccs1	i	i	i	i	32µM
Cc1ccc2oc(C(=O)Nc3sc4c(c3C(=O)NCc3cccnc3)CCCC4)cc(=O)c2c1	nt	nt	i	nt	nt
CCc1nc(N)c(C#N)c(-c2ccc(OC)c(OC)c2)c1C	?	i	i	nt	i
SMILES	CRE-bla Fsk	GFP derepression	IkB sig inh	HBB splice mod	ERK AVP inh
CCOC(=O)c1c(NC(=O)c2ccoc2C)sc2c1CCC2	?	i	i	i	i
CC(C)c1cccc2nc3c(c([Si](C)(C)C)c12)Cn1c-3cccc1=O	13µM	nt	nt	i	i
CC(=O)c1cccc(NC(=O)Nc2ccc3c(c2)N(C)C(=O)CS3)c1	i	i	?	i	10µM
Cc1nn(-c2ccc(S(=O)(=O)O)cc2)c(O)c1N=Nc1ccc(-c2ccc(N=Nc3ccc4c(S(=O)(=O)O)cc(S(=O)(=O)O)c(N)c4c3O)c(O)c2)cc1O.[Cu].[Cu]	i[7.6 µM]	i[9.22 µM]	i[11.4 µM]	i[9.22 µM]	i[11.5 µM]
O=c1c(-c2cc(F)cc(F)c2)nc2cnc(N3CCOCC3)nc2n1C1CC1	1µM	i[9.22 µM]	i[11.4 µM]	i	i
Cc1noc(C)c1-c1ccc2ncnc(N(C)C)c2c1	?	i[9.22 µM]	i[11.4 µM]	i	i
O=C(Nc1ccccc1)Nc1ccccn1	?	i	i	i	i
c1cc2c(cc1-c1cnc3n1CCC3)OCCO2	?	i	?	i	16µM
COc1ccc(-c2cc(-c3ccc(OC)cc3)[nH]n2)cc1	?	i	?	i	3.2µM
CCC(=O)NCCc1cc2cc(C)c(C)cc2[nH]c1=O	i	i	i	i	i
CCN(CC)c1ccc(NC(=O)c2cccc(C)c2OC)c(C)c1	?	i	i	i	25µM
CCC(C)NC(=O)c1cnn2c(C)c3c(nc12)CCCC3 (configuration not stated)	13µM	i	i	i	i
COc1cc(C(=O)N2CCN(c3cccc(C)c3C)CC2)cc(OC)c1OC	10µM	nt	?	i	nt
Cc1c(-c2ccccc2)nc(N)c(C#N)c1-c1ccco1	10µM	i	i	i	i
CC(=C1C2C=CC1C1C(=O)NC(=O)C21)c1ccccc1 (configuration not stated)	?	?	i	15.8µM	i
COc1cc(C2CC(=O)Nc3c2c(=O)n(C)c(=O)n3C)cc(OC)c1OC (configuration not stated)	nt	nt	i	nt	nt
Cn1c(CSCc2ccccc2Cl)nnc1SCC(=O)Nc1nccs1	i	i	?	i	?
Cc1ccccc1Cn1cnc2c(cnn2C(C)(C)C)c1=O	13µM	i	i	i	i
Cc1nn(C)c(C)c1CN(C)C(=O)c1cc2nc(-c3ccco3)cc(C(F)(F)F)n2n1	?	i	i	i	i
Cc1cc2cc(CCNC(=O)CC(C)C)c(=O)[nH]c2cc1C	12.6µM	nt	i	i	nt
CN(C)CCCNc1cc(O)c2c(c1O)C(=O)c1ccccc1C2=O	i[7.6 µM]	i[9.22 µM]	i[11.4 µM]	i[9.22 µM]	i[11.5 µM]
COc1ccc(CCn2c(-c3ccco3)nc3ccccc3c2=O)cc1OC	?	i	?	i[0.0738 µM]	10µM
COc1ccc(-n2c(=O)c(-c3cccs3)nc3cnc(Nc4cccc(OC)c4)nc32)cc1	?	3.2µM	i[11.4 µM]	10µM	i
c1coc(CNc2nc3sc4c(c3c3ncnn23)CCCC4)c1	6.3µM	i	i	i	i
COc1ccc2noc3c2c1C(=O)c1ccccc1-3	i	i	?	i[9.22 µM]	?
SMILES	CRE-bla Fsk	GFP derepression	IkB sig inh	HBB splice mod	ERK AVP inh
Cc1nnc(SCCC(=O)Nc2nc(-c3ccccc3)ns2)s1	i	i	?	i	32µM
Cc1cc(NC(=O)CSc2ccc3nnc(-c4cccs4)n3n2)no1	10µM	nt	i	i	nt
Cc1cc2nc(-c3cccc(NC(=O)CSc4ccc(Cl)cc4)c3)oc2cc1C	nt	nt	i	nt	nt
COc1ccc(CCNc2oc(COc3ccccc3Cl)nc2C#N)cc1OC	?	i	?	i	?
CCCCCCCCCCCCC/C=C\[C@H](O)[C@H](N)CO	i	i	i	i	nt
CCc1nc(N)c(C#N)c(-c2ccc(O)c(OC)c2)c1C	10µM	i	i	i	?
C=C(C)Cn1c(SCC#N)nc2ccccc2c1=O	10µM	i	i	i	i
COCCn1c(=O)c(-c2ccccc2)nc2cnc(N3CCN(C)CC3)nc21	?	i[9.22 µM]	i[11.4 µM]	i	i
O=C(CSc1ncnc2sc3c(c12)CCCCC3)NCc1ccco1	13µM	i	?	i	i
Cc1ccc(-c2nnc3ccc(SCC(=O)Nc4cc(C)on4)nn23)cc1	?	i	i	i	i
COc1cccc(-c2cc(NCc3ccccc3OC)ncn2)c1	?	i[9.22 µM]	i[11.4 µM]	i	i
